Compound activity deposited in PubChem by The Scripps Research Institute Molecular Screening Center.
LEDGF integ inh: blocks HIV-1 LEDGF/p75-dependent DNA integration. TR-FRET IN-LEDGF/p75 DNA integration, Eu/Cy5. inhibition, % at 3.7 µM. hit rate 0.64% among 370,000. AID 743269;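 active = inhibition above the screen-wide mean plus 3 SD, cut at about 13% in these data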;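 note: signal is the Cy5 over europium emission ratio at 671 and 618 nm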
PRMT1 inh: inhibitors of human PRMT1; Q99873; recombinant PRMT1, activity-based probe fluorescence polarization; inhibition, % at 2.79 µM; hit rate 1.3% among 370,000; AID 652257;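 active = inhibition above about 21% made by adding two undisclosed values, limit read from the data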
Target sequence (Q99873 whole entry, looked up): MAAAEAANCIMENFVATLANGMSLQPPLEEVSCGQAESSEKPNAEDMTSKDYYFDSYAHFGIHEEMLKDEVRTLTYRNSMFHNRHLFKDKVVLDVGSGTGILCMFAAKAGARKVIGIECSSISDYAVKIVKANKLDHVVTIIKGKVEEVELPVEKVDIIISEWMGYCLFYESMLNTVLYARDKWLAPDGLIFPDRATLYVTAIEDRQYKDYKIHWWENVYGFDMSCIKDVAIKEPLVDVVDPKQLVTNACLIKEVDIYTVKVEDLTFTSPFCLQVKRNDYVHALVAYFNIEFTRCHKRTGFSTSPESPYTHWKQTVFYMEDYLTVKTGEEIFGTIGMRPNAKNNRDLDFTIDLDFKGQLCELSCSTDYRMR
MBD2 inh: MBD2-methylated oligo binding inhibition; AID 686964; inhibition, % at 4.4 µM; TR-FRET, MBD2 binding to methylated oligonucleotide; Q9UBB5; hit rate 0.31% among 370,000; in the data active = inhibition above about 13%
UHRF1 binding: blocks human UHRF1 binding to methylated DNA | Q96T88 | UHRF1 binding to methylated oligo, TR-FRET | inhibition, % at 4.4 µM | hit rate 0.75% among 370,000 | AID 687016; in the data active = inhibition above about 21%;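 note: UHRF1 SRA domain binding a hemimethylated CpG hairpin DNA probe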
PRMT1 confirm: PRMT1 (human) inhibition, FP confirmation; shares compounds with PRMT1 inh; AID 687036; recombinant His-PRMT1, activity-based probe fluorescence polarization; inhibition, % at 2.79 µM; hit rate 42% among 3,300;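 active = mean inhibition across replicates above the hit cutoff derived for the earlier primary screen, cut at about 22% in these data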
A number is an active result; 0 = inactive; - = not tested or not shown. A selection: hits, their analogues and other compounds. The true share with any hit is near 2.5%.

SMILES	LEDGF integ inh	PRMT1 inh	MBD2 inh	UHRF1 binding	PRMT1 confirm
COc1ccc(/C=C/C(=O)O)cc1S(=O)(=O)NC1CCS(=O)(=O)C1 (stereo not given)	0	0	0	0	-
Cc1ccc(N2C(=O)CC(Sc3ncn[nH]3)C2=O)cc1C (stereo not given)	0	61	0	22	44
O=C(O)Cn1c(O)c(C2=c3ccccc3=NC2=O)sc1=O	0	27	0	0	0
COc1ccc(CN(C)C[C@@H]2OCCCC[C@H](C)Oc3ccc(NC(=O)Nc4ccc(F)cc4)cc3C(=O)N([C@H](C)CO)C[C@H]2C)cc1	0	0	0	0	-
CCOC(=O)c1c(-c2ccccc2)oc2cc(CN(C)C)c(O)c(CN(C)C)c12	0	26.5	0	0	0
COc1ccc(NC(=S)N2CCN(C)CC2)cc1	0	0	0	0	-
COC(=O)CN=Cc1c(C)[nH]n(-c2ccccc2)c1=O	0	0	0	0	-
COc1ccc2c(n1)Sc1nc3ccccc3nc1N2	0	78	0	0	0
CCCCCNC(=O)C(c1cccc2ccccc12)n1c(=O)c(-c2ccco2)nc2ccccc21 (stereo not given)	0	32	0	0	0
C/C(=N/NC(=O)c1ccco1)c1ccc(NC(=O)c2ccc(Br)o2)cc1	0	0	0	0	-
COc1ccc(N2C(=O)CC(Sc3nnc(-c4ccccc4)o3)C2=O)cc1 (stereo not given)	0	63	0	0	39
CC1(C)Cc2c(c(N3CCOCC3)nc3sc(C(=O)Nc4ccc(Cl)cc4)c(N)c23)CO1	0	52.9	0	0	0
Cc1cccc(C)c1OC1(c2ccccc2)OC(=O)c2ccccc21 (stereo not given)	0	0	0	0	-
C=CCn1c(SCC(C)=O)nc2scc(-c3ccc(C)o3)c2c1=O	0	25	0	0	0
Cc1ccc(C)c(Cn2c(=O)n(CCCC(=O)NCc3ccco3)c(=O)c3ccccc32)c1	0	101.9	0	0	0
Cc1ccc(S(=O)(=O)CCC(=O)c2ccc(O)cc2O)cc1	0	35	0	0	0
CC(C)(C)NC(=O)C(c1ccc(C#N)cc1)n1c(=O)c(-c2ccco2)nc2ccccc21 (stereo not given)	0	31	0	0	36
CC(C)C[C@@H]1COc2cc(Br)ccc2S(=O)(=O)N1Cc1cn(CCC2OCCO2)nn1	0	0	0	0	-
Cn1nc(C(=O)O)c(=O)n(C)c1=O	0	0	0	0	-
Cc1ccc(NC(=S)N2CCSC2c2cccs2)cc1 (stereo not given)	0	59.5	0	0	0
Cc1ccc(S(=O)(=O)NC(CC(=O)NCC2CCCO2)c2ccccc2)cc1 (stereo not given)	0	0	0	0	-
CC(CC(=O)c1ccc(F)cc1)N1CCN(c2ccccc2)CC1 (stereo not given)	0	0	0	0	-
NC(=O)c1ncn([C@@H]2O[C@H](CNCc3cccn3-c3ccncc3)[C@@H](O)[C@H]2O)n1	0	0	0	0	-
Cc1cc(-c2ccco2)n(CC(=O)NCCCc2ccccc2)n1	0	47	0	0	0
COc1ccc(S[C@]2(C(=O)N3CCOCC3)CC(=O)N(C(=O)c3ccccc3)[C@@H]2c2ccc(OC)cc2)cc1	0	80	0	0	77
SMILES	LEDGF integ inh	PRMT1 inh	MBD2 inh	UHRF1 binding	PRMT1 confirm
CCCN1CCc2c(sc(NC(=S)NC(=O)c3ccccc3)c2C#N)C1	0	36	15	0	0
C=CCn1c(=S)[nH]c2sccc2c1=O	0	0	0	0	-
COc1cccc(NC(=O)CSc2ccc(-c3ccco3)nn2)c1	0	42	0	0	0
Cn1nnnc1Sc1ncnc2scc(-c3ccccc3C(F)(F)F)c12	0	39	0	0	0
COc1cc(C)c(NC(=O)C(=S)NCCc2ccccc2)cc1C	0	30.7	0	0	38.5
COc1ccc(C(O)c2nc(-c3cccc(NC(C)=O)c3)cs2)cc1 (stereo not given)	0	0	0	0	-
O=C1CSC(=S)N1N=Cc1c(O)ccc2ccccc12	0	35	0	0	33
O=C(O)COc1ccccc1/C=C1\SC(=S)N(NC(=O)c2ccccc2O)C1=O	0	0	0	0	-
CC(C)Cn1c(-c2ccc(Br)cc2)c[nH]c1=S	0	41	0	0	0
Fc1cccc(/C=C2\CCCC3=C2NC(=S)NC3c2cccc(F)c2)c1 (stereo not given)	0	64	0	0	0
S=c1[nH]nc(COc2ccc(Cl)cc2)n1-c1ccccc1	0	0	0	0	-
Cc1ccsc1C(=O)OCC(=O)NCc1ccccc1	0	0	0	0	-
S=C1NC2=C(CCCC2=C2SCCCS2)C(c2ccccc2)N1 (stereo not given)	0	35	0	0	0
O=C(Cn1sc2ccccc2c1=O)Nc1ccc(Cl)cc1	0	90	0	0	90
Cc1cc(C)c(C(=O)C(C)OC(=O)c2ccc(Cl)nc2)cc1C (stereo not given)	0	0	0	0	-
O=C(/C=C/c1ccccc1)Nc1cccc(C(=O)NC2CC2)c1	0	0	0	0	-
COc1ccc(C2SCCN2C(=S)Nc2ccc(Cl)cc2)cc1 (stereo not given)	0	65.6	0	0	0
Cc1ccc(C(=O)/C=C/C(=O)O)cc1	0	40.2	0	0	30.3
COc1ccc(OC)c(S(=O)(=O)Nc2cccc3c(O)cccc23)c1	0	0	0	0	-
CC(C)n1c(-c2ccccc2)nc(=S)c2c1CCCC2	0	36	0	0	0
O=C(Nn1c(O)c(C=C2N=c3ccccc3=N2)sc1=S)c1ccccc1Cl	0	36.8	0	0	0
COC(=O)c1ccc(CSc2nnc(NCc3ccccc3)s2)o1	0	0	0	0	-
COc1ccc(C2=C(c3ccc([N+](=O)[O-])cc3)C(=O)OC2)cc1	0	0	0	0	-
O=C1C=CC(=O)N1c1ccc2c(c1)C(NC(=O)C(F)(F)F)c1ccccc1-2 (stereo not given)	0	91	0	0	87
O=C1CC(Sc2nnc(-c3ccccc3O)o2)C(=O)N1c1ccccc1 (stereo not given)	0	66	0	0	65
SMILES	LEDGF integ inh	PRMT1 inh	MBD2 inh	UHRF1 binding	PRMT1 confirm
C=CCSC1=N/C(=C\c2sccc2C)C(=O)S1	0	0	0	0	-
CC1CCCN(C(=O)c2nn(C)c3c2CSc2ccccc2-3)C1 (stereo not given)	0	31	0	0	37
O=C(O)CN1C(=O)/C(=C\C(Br)=C\c2ccccc2)SC1=S	0	30.6	0	0	33.1
Cc1ccc(S(=O)(=O)CC(=O)Nc2nccs2)cc1	0	0	0	0	-
O=C(COc1ccccc1Cl)Nc1ccc(N2CCN(C(=O)c3ccccc3)CC2)cc1	0	0	0	0	-
CCCCC(=O)NNC(=O)c1c(O)c2ccccc2[nH]c1=O	0	0	0	0	-
CN(C)CCCN(C(=O)CCOc1ccccc1)c1nc2c(F)cccc2s1	0	31	0	0	0
Cc1ccc(NS(=O)(=O)c2ccc(C(=O)N3CC(C)CC(C)C3)cc2)cc1 (stereo not given)	0	0	0	0	-
CCOC(=O)C1(c2ccccc2)CCCNC1=O (stereo not given)	0	0	0	0	-
